# Experimental data taken from the supplement of paper PMC6555819.
# Key:
# Test in all cases: PBM binding z-score (relative to random genomic background probes); higher = stronger binding; sequences stand for … in GC…GCGATTGACAGCGTAGAATGAAGG
# [1] = tested on: PPARg:RXRa DBDmut IVT, anti-RXR (DBD mutation: RXRa K156A/R161A, NR concentration 270 nM, RXRa partner concentration 90 nM)
# How it was run: (§1)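 Antibodies against each partner of ligand-free nuclear receptor dimers (one per run) detected binding on custom Agilent 4×180K protein-binding microarrays after 1 h incubation. The double-stranded probes had 34-nt variable regions carrying direct-repeat seeds, single-nucleotide variants, half-site ablations and random human genomic background sequences. Binding z-scores, from regression-normalized fluorescence, use the random background probes as reference.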
# [2] = tested on: PPARg:RXRa IVT, anti-PPARg (NR concentration 270 nM, RXRa partner concentration 90 nM)
# How it was run: as §1
# [3] = tested on: PPARg DBDmut:RXRa IVT, anti-PPARg (DBD mutation: PPARg1 K132A/R137A, NR concentration 270 nM, RXRa partner concentration 90 nM)
# How it was run: as §1
# [4] = tested on: PPARg DBDmut IVT, anti-PPARg (DBD mutation: PPARg1 K132A/R137A, NR concentration 270 nM)
# How it was run: as §1
# [5] = tested on: PPARg homodimer (NR concentration 180 nM)
# How it was run: as §1
# [6] = tested on: PXR:RXRa (NR concentration 270 nM, RXRa partner concentration 90 nM)
# How it was run: as §1
# [7] = tested on: PXR homodimer (NR concentration 270 nM)
# How it was run: as §1
# [8] = tested on: RARa:RXR (NR concentration 270 nM, RXRa partner concentration 90 nM)
# How it was run: as §1
# [9] = tested on: RARa homodimer (NR concentration 270 nM)
# How it was run: as §1
# [10] = tested on: RARb:RXRa (NR concentration 270 nM, RXRa partner concentration 90 nM)
# How it was run: as §1
# [11] = tested on: RARb homodimer (NR concentration 270 nM)
# How it was run: as §1
# [12] = tested on: RARg:RXRa (NR concentration 270 nM, RXRa partner concentration 90 nM)
# How it was run: as §1
# [13] = tested on: RARg homodimer (NR concentration 270 nM)
# How it was run: as §1
# [14] = tested on: RXRa DBDmut IVT, anti-RXR (DBD mutation: RXRa K156A/R161A, NR concentration 90 nM)
# How it was run: as §1
# [15] = tested on: RXRa homodimer (NR concentration 180 nM)
# How it was run: as §1
# [16] = tested on: THRa:RXRa (NR concentration 90 nM, RXRa partner concentration 90 nM)
# How it was run: as §1
# [17] = tested on: THRa homodimer (NR concentration 90 nM)
# How it was run: as §1
# [18] = tested on: VDR homodimer (NR concentration 270 nM)
# How it was run: as §1
Sequence,PBM binding z-score [1],PBM binding z-score [2],PBM binding z-score [3],PBM binding z-score [4],PBM binding z-score [5],PBM binding z-score [6],PBM binding z-score [7],PBM binding z-score [8],PBM binding z-score [9],PBM binding z-score [10],PBM binding z-score [11],PBM binding z-score [12],PBM binding z-score [13],PBM binding z-score [14],PBM binding z-score [15],PBM binding z-score [16],PBM binding z-score [17],PBM binding z-score [18]
TCATAGAGGTAAATGCTAGGTGAAAGTCCGATCT,2.05,1.32,-0.394,-0.601,0.164,0.0496,-0.193,0.932,-0.0762,0.439,0.335,0.753,0.235,0.932,0.849,1.94,0.361,-0.248
ATCTCTAGGTAAAGTTCTGTGAAAGATCGATAGA,2.44,1.61,1.11,1.68,1.26,0.0126,0.619,0.484,0.939,0.419,-0.0506,0.0649,0.264,0.162,-0.238,0.488,0.369,0.0394
ACTGTTAGTTGAGACGAGGGCAACCGATAGGTTG,-0.176,0.773,0.909,0.848,0.542,1.2,0.0894,0.667,0.756,1.21,1.26,0.764,1.13,0.337,0.451,2.63,0.349,0.808
ACTAGTTGGTCAGCTGAGGGCACACACAATTCGG,0.794,1.19,-0.0581,0.654,0.538,2.26,0.211,1.13,-0.0752,1.73,2.11,0.999,1.42,0.326,0.707,3.55,1.29,0.929
ACCTCTAGGTAACAAGTTCAGTGAAAGAGAGGAC,3.28,2.07,0.823,0.266,0.609,1.57,1.32,0.59,-0.291,1.51,1.85,1.11,1.08,0.979,0.678,1.21,0.425,2.2
ATCTCTAGGTAACCAAGATCAGTGAATGCCGAAC,2.88,2.67,0.887,1.13,0.619,0.0058,0.344,0.377,0.145,0.119,-0.128,0.35,0.445,-0.167,0.343,0.734,0.469,-0.138
ATACCAAGGTGATAGTGAGGTCGTTGATACTAAC,0.454,1.64,0.276,0.701,1.01,3.17,1.94,2.23,0.553,1.51,1.84,2.12,0.961,0.897,1.84,3.3,2.49,3.15
ATCTCTAGGTAACGAAGTTCAGTGAATGCCGAAC,3.22,2.82,0.456,0.901,0.161,1.14,0.916,0.507,0.64,1.14,1.38,0.591,0.883,0.137,0.413,0.946,0.14,1.27
